Laboratory results as given in PMC10163288.
Only a sample is shown. How many sequences the whole screen found active is unknown.

B1: il10ra_site1_sap_30_mot_HHH_b2_02053_af2_000000006_0001_3_19_H_._HHH_b2_06177_0001_0000100006_0000002_0_0001_af2pred_dldesign_0_af2pred (protein)
chain: SPEIEAIRALLKENLSLACAALAKLLAESGNQEDIALARELARLLFEDPERAKELAEKLLAELAK
B2: il10ra_site1_normal_mot_8756ee2cf497b5429c717dfc0c0bcfd6_0001_000000186_0001_1_13_H_._HHH_b1_07372_0001_0000100003_0000001_1 (protein)
chain: SSSSSEEAREVYELIRRAAELHRNGNPEEAEEVLKEAEELAREANNDVLLFQIEYLLRHIGSSSS
B3: il10ra_site1_sap_16_mot_HHH_b1_00992_000000182_0001_23_40_H_._HHH_b1_02295_af2_0001_0000300017_0000001_0_0001 (protein)
chain: SEQVREIEELLKRNVEQAIAALAHLLAKSGDPELLRLAKELSRLMFQNPEEARKLVEEILEELKK
B4: il10ra_site1_normal_mot_HHH_b2_03220_af2_000000223_0001_23_40_H_._HHH_b1_05042_0001_0000100015_0000001_0 (protein)
chain: SSSSSRELSEEAWELLREILELIYEGDEERAQELLREVEEIAEEANSFALEYTVRILKEQLSSSS
B5: il10ra_site1_sap_22_mot_690a356816548de866c59e88e666ab0a_0001_1_af2_000000025_0001_1_13_H_._HHH_b1_01796_af2_0001_0000400019_0000001_0_0001_af2pred_0001 (protein)
chain: SSSSDIAEADARQAFKLLEIAHEQNDEELLERALELLEYLARLSNDPEAERLLEEAEKLVGSSSS
B6: il10ra_site1_normal_mot_HHH_b1_01082_af2_000000031_0001_3_19_H_._HHH_b1_06064_0001_0000200007_0000001_0 (protein)
chain: SSSSSYEEVKKLIERIVELLRRGDHEEAEKLIRELEELAEELNNPSLRFVVRLLEEVLERLSSSS
B7: il10ra_site1_sap_17_mot_HHH_b1_03763_000000209_0001_22_38_H_._HHH_b1_06016_0001_0000500017_0000001_0_0001 (protein)
chain: SSSSDDDEELLEAALRIAEQALEAGDPESARLILLAAARIAEELGNEELLEEIRRLLEEIRSSSS
B8: il10ra_site1_normal_mot_HHH_b2_04131_000000071_0001_1_16_H_._HHH_b2_02423_af2_0001_0000200002_0000002_0 (protein)
chain: SSSSSSDEELQRLLHELLRLYLKGDPRVEEVAEELRELAEELNNEVARFIVEAVERRLSSSSSSS
B9: il10ra_site1_sap_21_mot_HHH_b1_05126_000000010_0001_38_52_H_._HHH_b2_05985_af2_0001_0000600013_0000001_1_0001 (protein)
chain: SSSSDLEEEIEKLLEELEELIKEGDRERITELALKIVKLIYEAKNAELLRRLWELVKAFYSSSSS
B10: il10ra_site1_normal_mot_HHH_b1_04771_000000013_0001_40_56_H_._HHH_b1_06413_0001_0000200008_0000001_0 (protein)
chain: SSSSDLDERVSRLSQEVFRLALRGNPEEAEKVVEEAIELAEEANNERALRVLRDLEQVLESSSSS
B11: il10ra_site1_normal_mot_HHH_b1_02997_000000220_0001_39_52_H_._HHH_b1_04476_0001_0000500018_0000001_0_af2pred_dldesign_0_af2pred (protein)
chain: SSSSSSSNEEVVALLRRAMEEPDPEEAKRLAEEALRLAQANNNEILAHTAQLLLEQLESSSSSSS
B12: il10ra_site1_sap_25_mot_HHH_b2_05761_af2_000000185_0001_1_18_H_._HHH_b1_05595_af2_0001_0000200006_0000001_0_0001 (protein)
chain: SSSSDEDERYVELSLRFAEWLLKEGDPEAAKRILEAAREIAERANNEELREELEELLEKIGSSSS
B13: il10ra_site1_normal_mot_3af0db62db2b275566dae2e03bf881fa_0001_000000003_0001_37_50_H_._HHH_b2_06527_0001_0000300018_0000001_0_af2pred_0001 (protein)
chain: SSSSSSDLEQQVRAAIWFAKNIHNPTVRRKALEFALKIAEEINNEELVEEIRELLEQVNSSSSSS
B14: il10ra_site1_normal_mot_3c6ad1a4bc7d4f5cf55cee527202d42a_0001_000000108_0001_32_49_H_._HHH_b2_03602_af2_0001_0000600008_0000001_0_af2pred_dldesign_0_af2pred (protein)
chain: SSSSSDKEYYDALVKYYKEALALGKPEAAEKIALKGAEMRLEGKSLEEFEEKAKEILEEESSSSS
B15: il10ra_site1_sap_23_mot_39ab2cb694c8b9c1dc7e65c0d672c93e_0001_000000036_0001_53_65_H_._HHH_b1_07337_0001_0000100009_0000001_0_0001 (protein)
chain: SSSSDEEYKEVKRLIEEIAEALRNNDEELVRELLEELRELAEEINNPAAEFSLRILEEALNSSSS
B16: il10ra_site1_normal_mot_HHH_b2_00277_af2_000000172_0001_1_17_H_._HHH_eva_0065_0002_0000400034_0000001_0 (protein)
chain: DPEKEKLEEEIREVLERFEKGKIDPEEAKELLSRLAFKAARLGDDEAVELAIRAYAAIHQAEQRS
B17: il10ra_site1_normal_mot_HHH_b2_00033_000000036_0001_41_54_H_._HHH_b1_08598_0001_0000300016_0000002_0 (protein)
chain: SSSSSSSDFQELALRALRLLIKRNDKELFQELWRLVKEIAEHGDPELREELEEFLEEISSSSSSS
B18: il10ra_site1_sap_19_mot_2fa031a62b9321f410fa37cb4b35ac9e_0001_af2_000000160_0001_1_14_H_._HHH_b2_08251_af2_0001_0000200005_0000002_0_0001 (protein)
chain: SSSSSDQEEAVELSLEAFRLALRGDPEEARRVLEEALELAEEAGDERMAKVIRDMLRALSSSSSS
B19: il10ra_site1_normal_mot_HHH_b2_00475_000000107_0001_44_57_H_._HHH_b2_01638_af2_0001_0000200008_0000002_0 (protein)
chain: SSSSEEEQRVAELLFRALRLLAEGNPEEAEKVVEEAQKLAEENNDEELRKYVEILRHFIESHSSS
B20: il10ra_site1_sap_16_mot_8756ee2cf497b5429c717dfc0c0bcfd6_0001_000000186_0001_1_13_H_._HHH_b1_03338_0001_0000100002_0000003_0_0001 (protein)
chain: SSSSTLEWSVKFMLEIVEELLERGDKEKAEHLLEALLRHLKEAGDPELLREVEELLEEVRKSSSS
B21: il10ra_site1_normal_mot_HHH_b2_02116_af2_000000165_0001_41_55_H_._HHH_b1_06457_0001_0000100001_0000001_0 (protein)
chain: SSSDHERAVELLLRAAEIAFERGNPHQARAAIRLAREIAERINDEELEELVEEVERRLEESSSSS
B22: il10ra_site1_sap_14_mot_HHH_b1_08411_af2_000000053_0001_1_20_H_._HHH_b1_08108_0001_0000200028_0000001_0_0001 (protein)
chain: SSSSSSDEYREAYELIEEAFHIEDEEEARELLEEAKELAERAGNWALRFAIQLLLEDLSSSSSSS
B23: il10ra_site1_sap_24_mot_HHH_b1_06912_af2_000000235_0001_1_15_H_._HHH_b1_04651_0001_0000100003_0000001_0_0001 (protein)
chain: SSSSDQELYRKVEELIEEAIELQRRGNPEEARRLLEELLEELEELNNPNMLYNVRHLLKAISSSS
B24: il10ra_site1_sap_19_mot_HHH_b1_05021_af2_000000167_0001_42_56_H_._HHH_b1_02196_0001_0000400015_0000002_0_0001 (protein)
chain: SSSSDAEEYLREVAVELLELFREGDPEKAEELLEEAREFLEEKGNRELVRMIEFQFRASEWSSSS

These binders were tested against il10ra, Q13651 (assay: yeast display titration).
Sequence of il10ra, Q13651 (Q13651 whole entry): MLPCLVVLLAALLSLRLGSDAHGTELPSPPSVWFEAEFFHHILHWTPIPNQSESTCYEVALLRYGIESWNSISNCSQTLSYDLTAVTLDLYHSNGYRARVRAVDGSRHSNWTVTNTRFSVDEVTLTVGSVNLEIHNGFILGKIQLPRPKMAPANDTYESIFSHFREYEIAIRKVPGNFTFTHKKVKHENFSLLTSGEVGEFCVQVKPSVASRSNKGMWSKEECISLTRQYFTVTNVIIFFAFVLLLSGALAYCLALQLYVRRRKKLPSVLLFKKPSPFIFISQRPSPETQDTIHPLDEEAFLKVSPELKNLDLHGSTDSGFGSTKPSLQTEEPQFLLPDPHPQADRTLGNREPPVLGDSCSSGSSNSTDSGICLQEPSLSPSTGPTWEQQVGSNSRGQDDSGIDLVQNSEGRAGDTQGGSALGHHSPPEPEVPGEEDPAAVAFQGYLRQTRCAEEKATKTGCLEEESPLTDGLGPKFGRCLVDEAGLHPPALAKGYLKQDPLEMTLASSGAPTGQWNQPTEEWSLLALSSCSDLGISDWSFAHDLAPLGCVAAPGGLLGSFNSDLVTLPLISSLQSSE

Apparent Kd, inactive:
B1 no binding seen, B2 no binding seen, B3 no binding seen, B4 no binding seen, B5 no binding seen, B6 no binding seen, B7 no binding seen, B8 no binding seen, B9 no binding seen, B10 no binding seen, B11 no binding seen, B12 no binding seen, B13 no binding seen, B14 no binding seen, B15 no binding seen, B16 no binding seen, B17 no binding seen, B18 no binding seen, B19 no binding seen, B20 no binding seen, B21 no binding seen, B22 no binding seen, B23 no binding seen, B24 no binding seen
